Compound activity deposited in PubChem BioAssay by National Center for Advancing Translational Sciences (NCATS).
Giardia FBPA inh – Giardia lamblia aldolase inhibition; purified Giardia FBPA; Potency, µM (doses to about 59.6 µM), without a hit: at the highest dose activity, negative = inhibition, most hits filed as inhibitors; AID 2451; hit rate 0.71% among 290,000; A8B2U2; note: potency is the fitted concentration of half-maximal effect; % is set by controls: 0 for no effect and ±100 for the full control effect; nearly all actives have a fitted effect of over 55% in size
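Giardia FBPA (40 nM reagent) was preincubated 10 min at RT with compound (up to 57.5 uM final), then substrate plus GAPDH/TPI/NAD/arsenate coupling system with diaphorase/resazurin was added; resorufin fluorescence (525/598 nm) was read after 20 min.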
RE007 growth inh – less growth of the S. pombe RE007 Vpr strain. S. pombe RE007 Vpr strain, BacTiter-Glo ATP luminescence, 24 h. Potency, µM (doses to about 92.2 µM), inactives show at the top dose activity change, negative = less growth, hits mostly inhibitors. hit rate 0.21% among 360,000. AID 651644; active = well fitted falling curve with a large enough effect; inconclusive = small, poorly fitted or top-dose-only effect; inactive = no such curve, though single readings can be large or run the other way; note: potency is the fitted concentration of half-maximal effect; % is set by controls: 0 for no effect and ±100 for the full control effect; nearly all actives have a fitted effect of over 50% in size
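Fission yeast strain RE007, carrying one chromosomally integrated HIV-1 vpr copy, was seeded at OD 0.01 in PMG+AL medium with 23 nL pinned compound. After 24 h at 30 °C and 99% humidity, viability was read by BacTiter-Glo luminescence.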
Sm TGR inh – inhibitors of Schistosoma mansoni thioredoxin glutathione reductase. purified TGR, DTNB reduction, TNB absorbance 405 nm. Potency, µM (top dose mostly 114 µM), without a hit: at the top dose activity change, negative = inhibition, most hits filed as inhibitors. AID 485364. Q962Y6. hit rate 3% among 360,000; note: potency is the fitted concentration of half-maximal effect; % is set by controls: 0 for no effect and ±100 for the full control effect; nearly all actives have a fitted effect of over 60% in size
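Kinetic colorimetric format: TGR-catalysed, NADPH-driven DTNB reduction monitored via TNB absorbance. Enzyme dispensed at 20 nM; compound exposure 15 min at room temperature before reaction start.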
LmPK inhibitor – blocks Leishmania mexicana pyruvate kinase activity. purified LmPK, Kinase-Glo ATP luminescence, 1 h. Potency, µM (top dose mostly 57.5 µM), inactives show top-dose activity change, negative = inhibition, usual class: inhibitors. hit rate 0.37% among 290,000; note: potency is the fitted concentration of half-maximal effect; % is set by controls: 0 for no effect and ±100 for the full control effect
Target sequence (Q27686 whole entry, looked up): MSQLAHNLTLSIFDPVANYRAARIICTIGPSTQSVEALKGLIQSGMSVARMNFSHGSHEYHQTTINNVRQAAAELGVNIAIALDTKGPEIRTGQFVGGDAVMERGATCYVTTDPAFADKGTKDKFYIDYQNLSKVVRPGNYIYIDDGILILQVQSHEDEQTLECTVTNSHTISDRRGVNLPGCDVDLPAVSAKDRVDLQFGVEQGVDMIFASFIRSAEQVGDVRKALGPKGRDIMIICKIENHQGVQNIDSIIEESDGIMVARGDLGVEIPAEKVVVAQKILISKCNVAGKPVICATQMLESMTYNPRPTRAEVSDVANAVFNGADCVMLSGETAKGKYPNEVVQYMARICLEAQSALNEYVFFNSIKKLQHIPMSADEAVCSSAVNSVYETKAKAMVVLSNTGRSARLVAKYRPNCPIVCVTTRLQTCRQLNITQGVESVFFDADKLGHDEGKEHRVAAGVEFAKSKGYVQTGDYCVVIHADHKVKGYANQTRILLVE
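Purified LmPK (0.1 nM) with 0.5 mM PEP and 0.1 mM ADP in imidazole buffer pH 7.2 with MgCl2/KCl, 1 h at room temperature. ATP formed was read by luciferase luminescence and normalized to no-enzyme and uninhibited controls.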
NS1 inh – blocks influenza NS1 protein function; Potency, µM (highest dose often 46.1 µM), for the others: at the top dose activity, positive = more growth; hit rate 0.4% among 270,000; AID 2326; calls by dose curve; note: potency is the fitted concentration of half-maximal effect; actives are rising curves; nearly all actives have a fitted effect of over 50% in size
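Growth recovery, yeast-based: influenza A NS1 expressed in S. cerevisiae causes slow growth, and suppressors are detected by OD600. The parent strain without NS1 is used as positive control.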
TbPYK inhibitor – inhibitors of Trypanosoma brucei pyruvate kinase; Q57TT1; TbPYK enzyme, Kinase-Glo Plus ATP luminescence, 45 min; Potency, µM (titrated, usually from 76.8 µM), for the others: at the top dose activity, negative = inhibition, usual class: inhibitors; hit rate 0.12% among 410,000; note: potency is the fitted concentration of half-maximal effect; % is set by controls: 0 for no effect and ±100 for the full control effect; nearly all actives have a fitted effect of over 50% in size
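In this concentration-response screen, enzyme-free wells defined baseline while DMSO plates tracked drift. Each reaction combined TbPYK, substrate, compound and 130 uM ADP for 45 min at room temperature. Kinase-Glo Plus luminescence gave the signal.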
NS1 inh valid – validation of influenza NS1 protein function inhibitors. 1,400 tested, under 10 active. activity change, negative = inhibition, % at 32.9 µM. shares compounds with NS1 inh. AID 492980. influenza NS1 function cell assay, 15-point titration; calls by dose curve; note: 0% is about no effect
PR8 titer – reduces influenza A/PR/8/34 replication in MDCK cells; virus titer (log TCID50), log10 TCID50 at 5 µM; MDCK infected influenza A/PR/8/34, virus titer TCID50; active compounds read low; hit rate 30% among 95; AID 504647; shares compounds with NS1 inh; call rule not given here
Numbers without * were called inactive; ? = inconclusive; / = no result given. The list is not random: actives were taken first. Their share in the collection is about 3.5%. Unless noted, calls come from the whole dose curve; as a rule, active = well fitted curve in the direction sought with a large enough effect; inconclusive = small, poorly fitted or top-dose-only effect, or another doubt; inactive = no such curve, though single readings can be large; an effect the other way counts as inactive or inconclusive.

SMILES	Giardia FBPA inh	RE007 growth inh	Sm TGR inh	LmPK inhibitor	NS1 inh	TbPYK inhibitor	NS1 inh valid	others
O=C(NCCC1=CCCCC1)c1ccc2c(c1)ncn2-c1cccc(Cl)c1	/	/	7%	/	/	-1%	/
O=C(Nc1ccc2c(c1)CCC2)c1cccc(S(=O)(=O)N2CCN(c3ccccc3)CC2)c1	1%	13%	-8%	11%	13µM*	-3%	-18
Cc1ccc(S(=O)(=O)C(CNC(=O)Cc2ccc(Cl)cc2)c2cccs2)cc1 (stereo not drawn)	/	/	-29%	/	/	-5%	/
Cc1cccc2c1NC1(CCCC1)CC2C (stereo not drawn)	-24%	2%	?	-4%	0%	2%	/
CCS(=O)(=O)Nc1cccc(C2=NN(S(=O)(=O)c3ccccc3)C(c3cccs3)C2)c1 (stereo not drawn)	5%	-8%	-1%	5%	10µM*	-1%	17
COc1ccc(C(=O)Oc2cc(/C=N/NC(N)=S)ccc2OC)cc1	/	-5%	13%	4%	8.9µM*	0%	-39
O=C(Nc1nc2ccc(S(=O)(=O)N3CCCCC3)cc2s1)c1ccncc1	8%	5%	1%	-3%	10µM*	6%	-28
COc1cccc(-n2c(=O)c3ccccc3n3c(=S)[nH]nc23)c1	?	6%	-3%	3%	6%	?	/
Cc1ccc(OCc2nnc(-c3ccc(Cl)cc3)o2)cc1	/	-17%	/	/	/	-2%	/
Nc1cc(=O)[nH]c(SCC(=O)N2N=C(c3ccc(Cl)cc3)CC2c2ccco2)n1 (stereo not drawn)	1%	-4%	/	1%	17%	-7%	/
CCOc1ccc(C2=Nc3ccccc3C(c3ccc(N4CCOCC4)cc3)=NN2)cc1	-2%	-2%	-13%	-5%	?	2%	19	PR8 titer=7.5*
O=C1c2ccccc2C(=O)c2c(NC(=O)c3ccc4c5c(ncnc35)-c3ccccc3C4=O)cccc21	/	/	/	/	-3%	/	/
COc1ccc(Oc2coc3c(CN(C)C)c(O)ccc3c2=O)cc1	-8%	-12%	-27%	-1%	6%	-2%	/
Cc1cc(C(=O)N[C@@H](c2ccccc2)[C@]2(C)C[C@H]2[C@@H](C)C(=O)Nc2ccc3ccccc3c2)no1	-9%	-6%	-6%	1%	11µM*	2%	12
O=S(=O)(Nc1c(S(=O)(=O)c2ccccc2)c2nc3ccccc3nc2n1C1CCCCC1)c1ccccc1	?	?	-21%	2%	2%	0%	/
COC(=O)c1c(NC(=O)CN2C(=O)c3ccccc3C2=O)sc(Cc2ccc3c(c2)OCO3)c1C	4%	7%	-5%	-2%	10µM*	-2%	-37
O=C(c1ccco1)N1CCC2(CC1)CCN(c1ccncc1)CC2	1%	/	/	/	/	-3%	/
COc1ccc(-c2cc(C(=O)Nc3nc4c(C)cccc4s3)c3ccccc3n2)cc1OC	/	17%	0%	1%	11µM*	5%	9
Cc1ccc(CN2CCc3nc(N4CCN(c5ccccc5F)CC4)ncc3C2)s1	/	/	-4%	/	/	1%	/
CC1CCC(NC(=O)C2COc3ccccc3O2)CC1 (stereo not drawn)	/	-13%	?	/	/	-3%	/
O=C1CCC(C(=O)N2CCCCCC2)CN1CCc1ccc(Cl)cc1 (stereo not drawn)	0%	29%	1%	4%	2µM*	-5%	-14
Cn1nc(C(=O)NCc2ccc(F)cc2)c2c1-c1ccccc1SC2	/	/	9%	/	/	2%	/
COc1cccc(NC(=S)NC(=O)c2cncc(Br)c2)c1	/	-10%	/	/	/	3%	/
Cc1cc(C)n(-c2ncc3c(n2)N(CCO)CCOC3=O)n1	?	-4%	4%	2%	0%	1%	/
COC(=O)c1ccc2nc(-c3ccc(S(C)(=O)=O)cc3)cn2c1	-2%	-15%	-2%	-1%	/	-1%	/
SMILES	Giardia FBPA inh	RE007 growth inh	Sm TGR inh	LmPK inhibitor	NS1 inh	TbPYK inhibitor	NS1 inh valid	others
COc1ccc(OC)c(CNC(=O)CN2CC(C)Sc3ccccc32)c1 (stereo not drawn)	/	/	6%	/	/	1%	/
COc1cccc(CNC(=O)Cn2c(=O)oc3cc(S(=O)(=O)N4CCCC4)ccc32)c1	/	/	-9%	/	/	-3%	/
CCNc1nc(NCC)n2c(SCC(=O)O)nnc2n1	2%	1%	11%	1%	10µM*	2%	8
COc1ccc(/C=N/NC(=O)c2ccc3ccccc3c2)cc1OS(=O)(=O)c1ccc(NC(C)=O)cc1	0%	4%	9%	-2%	10µM*	-3%	24
COc1ccc(/C=C(/NC(=O)c2ccccc2)C(=O)N2CCOCC2)cc1OC	-8%	10%	1%	5%	?	-5%	3
C[C@@H](C(=O)Nc1ccc2ccccc2c1)[C@H]1C[C@]1(C)[C@H](NS(=O)(=O)c1ccccc1)c1ccccc1	1%	-2%	-10%	2%	11µM*	4%	6
Cc1cc(C)cc(C(=O)Nc2c3c(nn2-c2ccccc2C)CS(=O)(=O)C3)c1	/	/	-35%	/	/	2%	/
O=C(Nc1cccc(S(=O)(=O)NC2=NCCCCC2)c1)c1ccc(Cl)cc1	/	5%	-3%	/	/	0%	/
COc1ccc(OC)c(CNc2ccc3c(c2)nc(C)n3C)c1	-8%	-1%	9%	-2%	8%	-2%	/
CCOC(=O)c1cc(C)n(CC2CCC(C(=O)Nc3ccc(C(=O)OC)cc3)CC2)c1C (stereo not drawn)	/	/	1%	/	/	-2%	/
C=CCOC(=O)C(C#N)c1nc2ccccc2nc1N1CCN(c2ccccc2OC)CC1 (stereo not drawn)	-13%	-1%	-2%	2%	?	-4%	/
